# The supplement of paper PMC7057948, “A genome-wide approach for identification and characterisation of metabolite-inducible systems” (Nature Communications, 2020)
# What was measured:
# Settings in all cases: inducer concentration 5 mM; 6 h; Cupriavidus necator H16; minimal medium + 0.4% gluconate
# [1] = tested on: AcoR/P_H16_RS19445 acetoin biosensor (pEH052); assay: relative induction of RFP reporter vs primary effector (background-corrected); higher = stronger activation of the biosensor
# Procedure: (§1)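 C. necator H16 strains, each carrying one of 21 transcription factor/inducible promoter–mRFP biosensor plasmids, were grown in minimal medium in 96-well plates (robotic platform). Each was exposed to 46 structurally or metabolically related compounds at 5 mM at 30 °C. OD-normalised RFP fluorescence was read 6 h later and expressed as relative induction (%) = 100 × (FL compound − FL uninduced)/(FL primary inducer − FL uninduced); mean of n=4.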
# [2] = tested on: AraC/P_araBAD L-arabinose biosensor (pEH176); assay: as above
# Procedure: as §1
# [3] = tested on: BenM/P_H16_RS09790 benzoate biosensor (pEH148); assay: as above
# Procedure: as §1
# [4] = tested on: FdsR/P_H16_RS03165 formate biosensor (pEH134); assay: as above
# Procedure: as §1
# [5] = tested on: GabR/P_H16_RS23655 GABA biosensor (pEH256); assay: as above
# Procedure: as §1
# [6] = tested on: HpdR/P_H16_RS18295 3-hydroxypropanoate biosensor (pEH010); assay: as above
# Procedure: as §1
# [7] = tested on: KynR/P_H16_RS14030 L-kynurenine biosensor (pEH136); assay: as above
# Procedure: as §1
# [8] = tested on: NahR/P_H16_RS08125 salicylate biosensor (pEH042); assay: as above
# Procedure: as §1
# [9] = tested on: OapR/P_H16_RS01330 beta-alanine biosensor (pEH147); assay: as above
# Procedure: as §1
# [10] = tested on: PcaQ/P_H16_RS30145 3,4-dihydroxybenzoate biosensor (pEH161); assay: as above
# Procedure: as §1
# [11] = tested on: PhgR/P_H16_RS05530 phenylglyoxylate biosensor (pEH155); assay: as above
# Procedure: as §1
# [12] = tested on: PhhR/P_H16_RS18365 L-phenylalanine biosensor (pEH137); assay: as above
# Procedure: as §1
# [13] = tested on: SauR/P_H16_RS13695 sulfonatoacetate biosensor (pEH157); assay: as above
# Procedure: as §1
# [14] = tested on: TtdR/P_H16_RS10665 tartrate biosensor (pEH083); assay: as above
# Procedure: as §1
# [15] = tested on: XdhR/P_H16_RS05055 xanthine biosensor (pEH154); assay: as above
# Procedure: as §1
# [16] = tested on: heterologous inducible system pEH002 (rhamnose/acrylate/cumate/itaconate set); assay: as above
# Procedure: as §1
# [17] = tested on: heterologous inducible system pEH020 (rhamnose/acrylate/cumate/itaconate set); assay: as above
# Procedure: as §1
# [18] = tested on: heterologous inducible system pEH040 (rhamnose/acrylate/cumate/itaconate set); assay: as above
# Procedure: as §1
# [19] = tested on: heterologous inducible system pEH086 (rhamnose/acrylate/cumate/itaconate set); assay: as above
# Procedure: as §1
# [20] = tested on: PcaQ/P_H16_RS30145 3,4-dihydroxybenzoate biosensor (pEH161); assay: relative induction of RFP reporter vs primary effector; higher = stronger activation
# Procedure: (§2)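 Orthogonality screen of 21 primary inducers against 21 transcription factor/inducible promoter–mRFP biosensors in C. necator H16 in minimal medium, robotic 96-well format, 5 mM inducer, 30 °C. OD-normalised RFP fluorescence was read 6 h later and expressed as relative induction (%) = 100 × (FL compound − FL uninduced)/(FL primary inducer − FL uninduced); mean of n=4. Cognate pairs (100% by definition) omitted.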
# [21] = tested on: AraC/P_araBAD L-arabinose biosensor (pEH176); assay: as above
# Procedure: as §2
# [22] = tested on: BadR/P_H16_RS27200 cyclohexanecarboxylate biosensor (pEH159); assay: as above
# Procedure: as §2
# [23] = tested on: BenM/P_H16_RS09790 benzoate biosensor (pEH148); assay: as above
# Procedure: as §2
# [24] = tested on: FdsR/P_H16_RS03165 formate biosensor (pEH134); assay: as above
# Procedure: as §2
# [25] = tested on: GabR/P_H16_RS23655 GABA biosensor (pEH256); assay: as above
# Procedure: as §2
# [26] = tested on: HpdA/P_H16_RS24175 L-tyrosine biosensor (pEH158); assay: as above
# Procedure: as §2
# [27] = tested on: NahR/P_H16_RS08125 salicylate biosensor (pEH042); assay: as above
# Procedure: as §2
# [28] = tested on: OapR/P_H16_RS01330 beta-alanine biosensor (pEH147); assay: as above
# Procedure: as §2
# [29] = tested on: PhgR/P_H16_RS05530 phenylglyoxylate biosensor (pEH155); assay: as above
# Procedure: as §2
# [30] = tested on: SauR/P_H16_RS13695 sulfonatoacetate biosensor (pEH157); assay: as above
# Procedure: as §2
# [31] = tested on: TtdR/P_H16_RS10665 tartrate biosensor (pEH083); assay: as above
# Procedure: as §2
# [32] = tested on: XdhR/P_H16_RS05055 xanthine biosensor (pEH154); assay: as above
# Procedure: as §2
# [33] = tested on: heterologous L-rhamnose-inducible system; assay: as above
# Procedure: as §2
# [34] = tested on: heterologous acrylate-inducible system; assay: as above
# Procedure: as §2
# [35] = tested on: heterologous cumate-inducible system; assay: as above
# Procedure: as §2
# [36] = tested on: heterologous itaconate-inducible system; assay: as above
# Procedure: as §2
# 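For relative induction of RFP reporter vs primary effector (background-corrected) in this document: RFP excited at 585 nm with emission read at 620 nm, culture medium blanks subtracted from fluorescence and absorbance prior to normalisation.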
smiles,measurement,setting,value
O=C(O)C1=CCCCC1 [cyclohexene-1-carboxylate],relative induction of RFP reporter,[1],2.55%
same,relative induction of RFP reporter,[2],-0.0101%
same,relative induction of RFP reporter,[3],156%
same,relative induction of RFP reporter,[4],-3.7%
same,relative induction of RFP reporter,[5],-1.27%
same,relative induction of RFP reporter,[6],-0.493%
same,relative induction of RFP reporter,[7],0.423%
same,relative induction of RFP reporter,[8],-0.00892%
same,relative induction of RFP reporter,[9],1.03%
same,relative induction of RFP reporter,[10],-0.0381%
same,relative induction of RFP reporter,[11],-0.121%
same,relative induction of RFP reporter,[12],-0.244%
same,relative induction of RFP reporter,[13],0.0222%
same,relative induction of RFP reporter,[14],0.391%
same,relative induction of RFP reporter,[15],0.161%
same,relative induction of RFP reporter,[16],0.0231%
same,relative induction of RFP reporter,[17],0.24%
same,relative induction of RFP reporter,[18],1.34%
same,relative induction of RFP reporter,[19],0.551%
Oc1ccccc1 [phenol],relative induction of RFP reporter,[1],-1.65%
same,relative induction of RFP reporter,[2],-0.0137%
same,relative induction of RFP reporter,[3],-0.0189%
same,relative induction of RFP reporter,[4],-3.17%
same,relative induction of RFP reporter,[5],-2.32%
same,relative induction of RFP reporter,[6],-0.39%
same,relative induction of RFP reporter,[7],-0.287%
same,relative induction of RFP reporter,[8],0.011%
same,relative induction of RFP reporter,[9],-1.38%
same,relative induction of RFP reporter,[10],-0.0887%
same,relative induction of RFP reporter,[11],-0.147%
same,relative induction of RFP reporter,[12],-0.522%
same,relative induction of RFP reporter,[13],0.0243%
same,relative induction of RFP reporter,[14],0.576%
same,relative induction of RFP reporter,[15],-0.78%
same,relative induction of RFP reporter,[16],-0.0073%
same,relative induction of RFP reporter,[17],-2.66%
same,relative induction of RFP reporter,[18],-1.14%
same,relative induction of RFP reporter,[19],-0.575%
O=C(O)CC(=O)C(=O)O [oxaloacetate],relative induction of RFP reporter,[1],0.0874%
same,relative induction of RFP reporter,[2],-0.00919%
same,relative induction of RFP reporter,[3],-0.0305%
same,relative induction of RFP reporter,[4],2.96%
same,relative induction of RFP reporter,[5],-0.991%
same,relative induction of RFP reporter,[6],0.0505%
same,relative induction of RFP reporter,[7],-0.384%
same,relative induction of RFP reporter,[8],0.0244%
same,relative induction of RFP reporter,[9],0.302%
same,relative induction of RFP reporter,[10],-0.0492%
same,relative induction of RFP reporter,[11],-0.502%
same,relative induction of RFP reporter,[12],-0.153%
same,relative induction of RFP reporter,[13],0.016%
same,relative induction of RFP reporter,[14],-0.0827%
same,relative induction of RFP reporter,[15],-0.199%
same,relative induction of RFP reporter,[16],0.0189%
same,relative induction of RFP reporter,[17],-0.323%
same,relative induction of RFP reporter,[18],-0.91%
same,relative induction of RFP reporter,[19],-0.0639%
O=C(O)c1ccccc1,relative induction of RFP reporter,[20],0.00574%
CC(=O)C(C)O (stereo not given) [acetoin],relative induction of RFP reporter,[21],0.00953%
same,relative induction of RFP reporter,[22],-0.805%
same,relative induction of RFP reporter,[23],-0.0473%
same,relative induction of RFP reporter,[24],-6.92%
same,relative induction of RFP reporter,[25],-1.36%
same,relative induction of RFP reporter,[26],-0.195%
same,relative induction of RFP reporter,[27],0.00159%
same,relative induction of RFP reporter,[28],-0.507%
same,relative induction of RFP reporter,[20],-0.169%
same,relative induction of RFP reporter,[29],-0.461%
same,relative induction of RFP reporter,[30],-0.0229%
same,relative induction of RFP reporter,[31],0.102%
same,relative induction of RFP reporter,[32],-0.695%
same,relative induction of RFP reporter,[33],-0.0013%
same,relative induction of RFP reporter,[34],-1.85%
same,relative induction of RFP reporter,[35],-1.61%
same,relative induction of RFP reporter,[36],0.0808%
